# Laboratory results published in PubChem BioAssay.
# A number with no mark means an inactive call. No rule for the calls is given here.
# Target: Pantothenate synthetase (Mycobacterium tuberculosis (strain ATCC 25618 / H37Rv)) (UniProt P9WIL5)
# Experiment: Coupled enzyme confirmation of inhibitors against recombinant Mtb PanC (AID 375);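 also: 0% = full reaction with vehicle and 100% = no enzyme background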
# Details: coupled enzyme assay; at 10 µM, active compounds read high
# Sequence of Pantothenate synthetase (Mycobacterium tuberculosis (strain ATCC 25618 / H37Rv)) (P9WIL5 whole entry, looked up): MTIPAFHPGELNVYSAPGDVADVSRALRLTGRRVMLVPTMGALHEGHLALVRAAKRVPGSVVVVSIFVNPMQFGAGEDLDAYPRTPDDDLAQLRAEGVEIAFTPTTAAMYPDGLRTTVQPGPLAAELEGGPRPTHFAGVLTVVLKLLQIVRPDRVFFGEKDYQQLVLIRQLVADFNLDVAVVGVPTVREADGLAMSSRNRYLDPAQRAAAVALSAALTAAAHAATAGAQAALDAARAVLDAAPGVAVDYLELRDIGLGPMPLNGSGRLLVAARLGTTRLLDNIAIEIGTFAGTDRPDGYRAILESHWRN
row,SMILES,inhibition
1,O=C(NCc1cccs1)c1cc2c(s1)CCCC2,0%
2,CCOc1ccc2nc(NC(=O)C(NS(=O)(=O)c3cccs3)C(C)C)sc2c1 (stereo not drawn),0%
3,NC(=O)c1c(-c2ccccc2)oc2ccc(O)cc12,0%
4,COc1ccc(-n2nnc3c(=O)n(C/C=C/c4ccccc4)cnc32)cc1,2%
5,O=P(O)(CCc1ccccc1)CN1CCCCC1,6%
6,c1c2c(cc3sc(N4CCCCC4)nc13)OCCO2,4%
7,CCOC(=O)C(C#N)C(c1cccnc1)c1c(C)[nH][nH]c1=O (stereo not drawn),3%
8,O=C(Cc1ccccc1)Nc1nnc(-c2cccs2)s1,0%
9,CN(Cc1cccs1)c1ncnc2sccc12,0%
10,O=C(O)CCCCCNc1nc(=S)[nH]c2ccccc12,0%
11,O=C(C1=C(O)C(=O)N(c2ncccn2)C1c1cccc(Cl)c1)c1ccco1 (stereo not drawn),0%
12,CCOC(=O)CN(C(=O)CSc1nnc(-c2ccncc2)n1CCCN(C)C)c1ccccc1,11%
13,CCOC(=O)c1[nH]c(C)c(C(=O)NCc2ccccn2)c1C,0%
14,O=C(CSc1nnnn1-c1ccccc1)Nc1ccc(Cl)cc1,0%
15,O=C(CN1CCN(C2CCCCC2)CC1)Nc1ccccc1-c1ccccc1,6%
16,CCC1CCCCN1C(=O)CSc1nnc(-c2ccco2)o1 (stereo not drawn),1%
17,CCCn1c(-c2ccc(F)cc2)cnc1SCC(=O)O,0%
18,O=C(NC1CCCCC1)n1c(=O)oc2ccc(Cl)cc21,5%
19,N#CCC(=O)Nc1ncn(Cc2ccccc2Cl)n1,0%
20,CC1Oc2ccccc2N(CC(=O)NCc2cccs2)C1=O (stereo not drawn),0%
21,CCC(C)C(NC(=O)C1CCC(C)CC1)C(=O)NCc1cccnc1 (stereo not drawn),6%
22,Cc1ccccc1-n1nc(C)c2cc(C(=O)NCc3cccnc3)sc21,0%
23,CCCC(CCC)C(=O)OC1C[C@H]2CC[C@@H](C1)[N+]2(C)C (stereo partly drawn),0%
